Active and inactive are the calls of the source.
What was measured:
[1] = system: XIP peptide (Xip251-270) binding; assay: XIP fragment 251-270 binding compounds – biochemical, small-molecule microarray, fluorescence 635/667 nm, 0.1 µg/mL protein, primary screen (AID 1182); conditions: fluorescent protein binding, 635 nm, higher = more signal, called active from +8 up or from −8 down
XIP peptide (Xip251-270) = assay: compounds binding XIP fragment 251-270 – biochemical, small-molecule microarray, fluorescence 635/667 nm, 0.5 µg/mL protein, primary screen (AID 1183); conditions: fluorescence 635 nm, higher = more signal
[2] = blood-stage malaria parasite viability loss – strain 3D7, DAPI fluorescence, 100 nL, primary screen (AID 1184);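 further: parasites grown inside human red blood cells in medium with human serum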; conditions: P. falciparum 3D7 growth, 3 d, higher = more signal
[3] = biological target: Homeobox protein Hox-A13 (Mus musculus) (UniProt Q62424); assay: disruptors of Hoxa13 oligonucleotide interaction – biochemical, fluorescence polarization, labeled oligonucleotide, primary screen (AID 1185); conditions: Hoxa13:DNA binding, 15 min, higher = more signal, called active from +8 up or from −8 down
Chain of Homeobox protein Hox-A13 (Mus musculus) (Q62424 whole entry, looked up): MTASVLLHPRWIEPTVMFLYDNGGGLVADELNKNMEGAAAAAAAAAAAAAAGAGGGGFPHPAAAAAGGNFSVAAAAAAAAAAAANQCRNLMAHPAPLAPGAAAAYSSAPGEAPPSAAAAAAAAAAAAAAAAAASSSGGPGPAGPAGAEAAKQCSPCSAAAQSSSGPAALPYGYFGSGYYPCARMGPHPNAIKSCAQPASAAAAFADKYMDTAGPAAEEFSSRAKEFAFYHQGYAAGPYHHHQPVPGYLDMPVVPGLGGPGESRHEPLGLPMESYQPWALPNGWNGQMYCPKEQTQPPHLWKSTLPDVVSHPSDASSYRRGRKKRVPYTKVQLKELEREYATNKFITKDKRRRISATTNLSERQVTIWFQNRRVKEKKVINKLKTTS

Row | Structure (SMILES) | composite z-score [1] | composite z-score (XIP peptide (Xip251-270)) | z-score [2] | z-score [3]
1 | C[C@@H]1CC[C@H]2C(=O)O[C@@H](COc3ccc(C(C)(C)C)cc3)CN2[C@H]1c1ccc(Br)cc1 | -0.382 (inactive) | 0.619 | 0.907 | 0.503 (inactive)
2 | COc1ccc(COC(=O)NN=C2C[C@@H](O)[C@@H](O)[C@@H]3[C@@H]4C(=O)N(Cc5ccccc5)C(=O)[C@@H]4CC[C@@H]23)cc1 | -0.662 (inactive) | 0.0404 | 0.0711 | 0.19 (inactive)
3 | CC(=O)OC[C@H]1O[C@H](C#CCC2CCCCC2)C=C[C@@H]1OC(C)=O | 0.525 (inactive) | 0.392 | 0.951 | -5.27 (inactive)
4 | CC(CCN1CCc2nc(-c3ccccc3)c(-c3ccccc3)cc2C1)=NOC(C)CN1CCCc2nc(C)c(C)cc21 (configuration not stated) | 0.161 (inactive) | 0.558 | 0.5 | -9.97 (active)
5 | COC(=O)[C@H](C)NC(=O)CCC1CC(OC(=O)NCc2ccc3c(c2)OCO3)CC2(CCCC(COC(=O)NCCC(C)C)O2)O1 (some centres not stated) | 1.11 (inactive) | 0.106 | -0.489 | -6.3 (inactive)
6 | O=C1[C@H]2CCn3c(=O)n(Cc4cc5c(cc4Cl)OCO5)c(=O)n3[C@H]2[C@H](O)[C@@H]2O[C@H]12 | 0.188 (inactive) | 0.639 | 0.0829 | -0.543 (inactive)
7 | O=C1C[C@@H](O)[C@@H](O)[C@@H]2[C@@H]3C(=O)N(c4ccc(F)cc4F)C(=O)[C@@H]3CC[C@H]12 | 0.139 (inactive) | -0.0234 | 0.289 | -0.55 (inactive)
8 | CC(C)[C@@H](OCc1ccccc1)[C@H](C)C=NOC[C@@H](O)[C@H]1O[C@@H]2OC(C)(C)O[C@@H]2[C@H]1O | -0.12 (inactive) | 0.258 | -0.489 | -1.24 (inactive)

Source: PubChem BioAssay
